Experimental data as given in PubChem BioAssay (EPA / NIEHS).
The source made the active and inactive calls. How the source made its calls: active means hit-call score of the fitted dose curve at least 0.9, where 1 is the maximum; inactive means score below 0.9.

Assays:
[1] = ATG_CRE_CIS: Attagene CIS-FACTORIAL HepG2 Assay for human cAMP Responsive Element (CRE) binding protein 3 (AID 2282926); conditions: HepG2 CRE cis-reporter, Attagene multiplexed mRNA; actives raise or lower the signal
Outline: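 Multiplexed transcription-unit reporters transfected into HepG2; 24 h dosing; RT-PCR/capillary electrophoresis fluorescence read-out; bidirectional fit vs DMSO.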

[2] = target: CCAAT/enhancer-binding protein beta (Homo sapiens) (UniProt P17676); test: ATG_C_EBP_CIS: Attagene CIS-FACTORIAL HepG2 Assay for human CCAAT/Enhancer Binding Protein (C/EBP) beta (AID 2282927); conditions: HepG2 Attagene cis-factorial transcription factor reporter; actives raise or lower the signal
Chain of CCAAT/enhancer-binding protein beta (Homo sapiens) (P17676 whole entry, looked up): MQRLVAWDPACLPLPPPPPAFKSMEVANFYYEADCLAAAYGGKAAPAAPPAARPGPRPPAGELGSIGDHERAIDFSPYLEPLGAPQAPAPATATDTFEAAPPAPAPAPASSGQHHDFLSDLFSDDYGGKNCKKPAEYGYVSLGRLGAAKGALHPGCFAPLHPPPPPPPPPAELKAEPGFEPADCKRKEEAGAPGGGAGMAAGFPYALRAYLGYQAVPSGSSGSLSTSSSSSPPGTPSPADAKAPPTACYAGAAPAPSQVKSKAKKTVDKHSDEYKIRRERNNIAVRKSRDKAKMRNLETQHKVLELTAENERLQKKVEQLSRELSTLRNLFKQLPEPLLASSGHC
Outline: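 Endogenous transcription factor activity in human liver HepG2 cells is inferred from induction of a CEBPB-linked reporter mRNA. Exposure lasts 24 h; activity is fitted in both directions relative to DMSO.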

[3] = ATG_CMV_CIS: Attagene CIS-FACTORIAL HepG2 Assay for human CMV (Internal Marker) (AID 2282928); conditions: HepG2 CMV promoter reporter, transcription factor profiling; actives raise or lower the signal;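 further: endpoint acts as a background internal control marker rather than a target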
Outline: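 Endogenous transcription factor activity read in HepG2 via transfected cis-promoter reporter units. After 24 h dosing, reporter mRNA measured by RT-PCR/capillary electrophoresis; gain or loss of signal fit relative to DMSO.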

[4] = ATG_DR4_LXR_CIS: Attagene CIS-FACTORIAL HepG2 Assay for human Liver X Receptor (LXR), DR4 submotif (AID 2282929); conditions: HepG2 Attagene DR4 cis-reporter, mRNA transcription; actives raise or lower the signal
Outline: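 DR4 cis-reporter in HepG2, 24 h exposure. Detection: RT-PCR, 6-FAM labelling, CE fragment analysis. Endpoint fitted bidirectionally, DMSO = baseline.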

[5] = target: Aryl hydrocarbon receptor (Homo sapiens) (UniProt P35869); test: ATG_Ahr_CIS: Attagene CIS-FACTORIAL HepG2 Assay for human Aryl Hydrocarbon Receptor (Ahr) (AID 2282930); conditions: HepG2 AhR cis-factorial reporter transcription; actives raise or lower the signal
Chain of Aryl hydrocarbon receptor (Homo sapiens) (P35869 whole entry, looked up): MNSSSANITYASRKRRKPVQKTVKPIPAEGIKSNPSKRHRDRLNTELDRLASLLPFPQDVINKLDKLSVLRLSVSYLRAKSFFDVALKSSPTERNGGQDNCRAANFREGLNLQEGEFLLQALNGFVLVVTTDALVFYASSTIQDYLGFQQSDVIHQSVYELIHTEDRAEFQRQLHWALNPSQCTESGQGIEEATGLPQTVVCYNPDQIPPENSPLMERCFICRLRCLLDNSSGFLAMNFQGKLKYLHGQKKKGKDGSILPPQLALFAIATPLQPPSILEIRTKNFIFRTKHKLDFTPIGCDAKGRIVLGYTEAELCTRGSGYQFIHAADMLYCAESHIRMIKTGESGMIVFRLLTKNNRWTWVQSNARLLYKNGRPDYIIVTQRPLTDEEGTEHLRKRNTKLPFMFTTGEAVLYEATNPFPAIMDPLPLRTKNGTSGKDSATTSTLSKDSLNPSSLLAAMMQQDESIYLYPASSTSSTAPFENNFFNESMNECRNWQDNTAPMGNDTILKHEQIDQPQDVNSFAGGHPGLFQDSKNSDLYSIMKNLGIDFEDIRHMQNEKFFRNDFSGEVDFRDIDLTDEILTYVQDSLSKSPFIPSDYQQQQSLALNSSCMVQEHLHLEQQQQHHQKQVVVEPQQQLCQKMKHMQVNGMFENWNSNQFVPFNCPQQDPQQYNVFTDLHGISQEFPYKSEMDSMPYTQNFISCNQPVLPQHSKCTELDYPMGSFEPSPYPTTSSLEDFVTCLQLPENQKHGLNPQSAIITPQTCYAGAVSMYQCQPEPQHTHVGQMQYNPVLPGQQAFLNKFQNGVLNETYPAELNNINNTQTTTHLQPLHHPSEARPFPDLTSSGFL
Outline: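 Transient MRTU transfection of HepG2 → 24 h compound exposure → total RNA, oligo(dT) RT → PCR, 6-FAM extension, HpaI cut → CE fluorescence. DMSO = baseline; bidirectional curve fit.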

[6] = ATG_AP_1_CIS: Attagene CIS-FACTORIAL HepG2 Assay for human Activator Protein 1 (AP-1) (AID 2282931); conditions: HepG2 Attagene cis-factorial AP-1 reporter mRNA; actives raise or lower the signal
Outline: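 Cis-regulated reporter units transiently expressed in HepG2 report endogenous transcription-factor activity. Signal: reporter mRNA at 24 h, via RT-PCR and fluorescent capillary electrophoresis. Endpoint derived by bidirectional fitting, DMSO as negative control.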

[7] = ATG_AP_2_CIS: Attagene CIS-FACTORIAL HepG2 Assay for human Activator Protein 2 (AP-2) (AID 2282932); conditions: HepG2 AP-2 cis-reporter, Attagene transcription factor profiling; actives raise or lower the signal
Outline: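 HepG2, transient MRTU transfection, cis-regulated reporters; 24 h compound exposure; RNA isolated, RT-PCR, 6-FAM labelling, HpaI digest, CE fluorescence. DMSO = negative control/baseline, bidirectional fit.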

[8] = target: Transcription factor E2F1 (Homo sapiens) (UniProt Q01094); test: ATG_E2F_CIS: Attagene CIS-FACTORIAL HepG2 Assay for human E2F Transcription Factor 1 (AID 2282935); conditions: HepG2 Attagene cis-reporter, E2F reporter RNA transcripts; actives raise or lower the signal
Chain of Transcription factor E2F1 (Homo sapiens) (Q01094 whole entry, looked up): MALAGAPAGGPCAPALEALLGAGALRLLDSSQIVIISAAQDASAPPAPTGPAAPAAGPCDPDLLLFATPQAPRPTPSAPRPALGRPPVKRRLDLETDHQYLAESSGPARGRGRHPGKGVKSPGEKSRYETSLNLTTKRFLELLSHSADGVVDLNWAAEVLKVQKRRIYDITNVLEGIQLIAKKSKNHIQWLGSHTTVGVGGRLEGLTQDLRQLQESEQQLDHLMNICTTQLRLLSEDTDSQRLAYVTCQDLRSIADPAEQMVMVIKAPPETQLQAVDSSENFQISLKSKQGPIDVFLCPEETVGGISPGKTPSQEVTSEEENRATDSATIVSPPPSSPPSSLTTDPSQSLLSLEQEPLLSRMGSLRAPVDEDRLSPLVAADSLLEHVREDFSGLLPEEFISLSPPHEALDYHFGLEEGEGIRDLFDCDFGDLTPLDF
Outline: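 Cis-element reporter mRNA induction in transiently transfected HepG2, 24 h exposure. Activity fitted in both directions relative to DMSO negative control.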

[9] = ATG_E_Box_CIS: Attagene CIS-FACTORIAL HepG2 Assay for human Enhancer Box (E-box) (AID 2282936); conditions: HepG2 E-box cis-reporter transcription, actives raise or lower the signal
Outline: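 Cells: HepG2 (human liver), transient MRTU transfection. Exposure 24 h. RNA → oligo(dT) RT → PCR → 6-FAM label → HpaI → CE. Activity fitted both directions relative to DMSO.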

[10] = ATG_M_61_CIS: Attagene CIS-FACTORIAL HepG2 Assay for M61 Transcription Factor (Internal Marker) (AID 2282937); conditions: HepG2 Attagene CIS-FACTORIAL M61 internal marker reporter; actives raise or lower the signal
Outline: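 Background-control endpoint: HepG2 cells with cis-regulated reporter constructs, 24 h exposure, reporter mRNA detected via fluorescent primer extension and capillary electrophoresis; values from bidirectional fitting with DMSO baseline.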

[11] = ATG_EGR_CIS: Attagene CIS-FACTORIAL HepG2 Assay for human Early Growth Response 1 (EGR1) (AID 2282938); conditions: HepG2 Attagene CIS-FACTORIAL EGR reporter mRNA; actives raise or lower the signal
Outline: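 Endpoint derived by bidirectional fitting versus DMSO vehicle. Method: cis-promoter reporter units transfected into HepG2, 24 h dosing, RNA isolation, RT-PCR with 6-FAM primer extension and HpaI digestion, then capillary electrophoresis fluorescence detection.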

[12] = ATG_M_19_CIS: Attagene CIS-FACTORIAL HepG2 Assay for M19 Transcription Factor (Internal Marker) (AID 2282939); conditions: HepG2 Attagene CIS-FACTORIAL M19 internal marker reporter; actives raise or lower the signal
Outline: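 Chemical-treated HepG2 (24 h) with MRTU constructs; reporter transcripts detected by fluorescent RT-PCR fragment analysis on capillary electrophoresis. Internal background marker, DMSO as baseline.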

[13] = ATG_ERE_CIS: Attagene CIS-FACTORIAL HepG2 Assay for Estrogen Response Element (ERE) (AID 2282940); conditions: HepG2 ERE cis-reporter, Attagene RNA transcript; actives raise or lower the signal
Outline: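 Human liver cells (HepG2) bearing transiently transfected, promoter-regulated reporter units were exposed 24 h. Reporter mRNA induction was detected by capillary electrophoresis of labelled RT-PCR products and fitted bidirectionally to DMSO.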

[14] = ATG_Ets_CIS: Attagene CIS-FACTORIAL HepG2 Assay for human Erythroblast Transformation Specific (ETS) (AID 2282941); conditions: HepG2 ETS cis-reporter transcription, actives raise or lower the signal
Outline: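 Steps: transfect HepG2 with multiple reporter units; treat compound 24 h; isolate RNA, DNase-treat, reverse-transcribe; PCR-amplify, label with 6-FAM, digest with HpaI; separate by capillary electrophoresis. Activity fitted both directions versus DMSO.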

[15] = target: Hepatocyte nuclear factor 3-beta (Homo sapiens) (UniProt Q9Y261); test: ATG_FoxA2_CIS: Attagene CIS-FACTORIAL HepG2 Assay for human Forkhead box A2 (FOXA2) (AID 2282942); conditions: HepG2 cis-reporter transcription factor activity, 24 h; actives raise or lower the signal
Chain of Hepatocyte nuclear factor 3-beta (Homo sapiens) (Q9Y261 whole entry, looked up): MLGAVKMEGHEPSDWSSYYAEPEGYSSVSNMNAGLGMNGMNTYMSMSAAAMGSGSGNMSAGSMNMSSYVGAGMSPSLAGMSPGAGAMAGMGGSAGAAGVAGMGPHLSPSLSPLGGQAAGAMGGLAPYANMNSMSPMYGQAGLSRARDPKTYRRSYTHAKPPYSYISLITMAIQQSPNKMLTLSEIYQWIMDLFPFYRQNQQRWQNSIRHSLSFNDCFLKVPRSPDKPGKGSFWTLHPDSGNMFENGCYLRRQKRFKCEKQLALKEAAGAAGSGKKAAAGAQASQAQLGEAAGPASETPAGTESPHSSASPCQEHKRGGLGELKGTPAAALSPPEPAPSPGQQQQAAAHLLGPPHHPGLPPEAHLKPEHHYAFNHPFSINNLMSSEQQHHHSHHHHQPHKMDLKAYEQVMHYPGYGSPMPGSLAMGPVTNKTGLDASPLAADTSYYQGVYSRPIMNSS
Outline: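 Measured: reporter mRNA induction or loss in HepG2 transiently carrying multiple cis-regulated reporter units, 24 h after dosing. Quantified by RT-PCR plus capillary electrophoresis, normalised to DMSO.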

[16] = ATG_FoxO_CIS: Attagene CIS-FACTORIAL HepG2 Assay for human Forkhead box O (FoxO) (AID 2282943); conditions: HepG2 Attagene cis-reporter, FoxO element, mRNA; actives raise or lower the signal
Outline: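 HepG2, transient MRTU transfection (cis element, endogenous TFs). Dose 24 h. TriZol RNA → oligo(dT) RT → PCR → 6-FAM primer extension → HpaI cut → CE. Gain/loss vs DMSO.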

[17] = ATG_GATA_CIS: Attagene CIS-FACTORIAL HepG2 Assay for human GATA Binding Protein (AID 2282944); conditions: HepG2 GATA cis-element reporter, Attagene multiplex mRNA; actives raise or lower the signal
Outline: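 Transfected cis-reporter HepG2 cells were treated with chemicals for 24 hours. Total RNA was then converted to cDNA, amplified with reporter-specific primers and analysed by fluorescent capillary electrophoresis, using DMSO-treated wells as baseline.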

[18] = ATG_GLI_CIS: Attagene CIS-FACTORIAL HepG2 Assay for human Zinc Finger Protein GLI1 (AID 2282945); conditions: HepG2, Attagene cis-factorial reporter mRNA, GLI element; actives raise or lower the signal
Outline: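 Bidirectional curve fits relative to DMSO, using reporter mRNA levels from RT-PCR plus capillary electrophoresis. Cells were HepG2 transiently carrying cis-regulated reporter constructs, harvested 24 h after dosing.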

[19] = ATG_BRE_CIS: Attagene CIS-FACTORIAL HepG2 Assay for human Bone Morphogenetic Protein (BMP) Response Element (BRE) (AID 2282933); conditions: HepG2 BMP response element reporter, Attagene transcription factor profiling; actives raise or lower the signal
Outline: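 A HepG2 multiplex reporter system measured inducible reporter mRNA 24 h post-dosing. Detection: RT-PCR, 6-FAM primer extension, HpaI digestion, capillary electrophoresis. Activity fitted bidirectionally relative to DMSO.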

Measured: AC50

C=C(C)[C@@H]1CCC2=CC(=O)C[C@@H](C)[C@]2(C)C1
inactive: [1] | [2] | [3] | [5] | [7] | [8] | [9] | [10] | [11] | [12] | [13] | [14] | [15] | [16] | [17] | [18]
active: [4] 177 µM | [6] 53.4 µM

CCCCCCCCCC=O
inactive: [1] | [2] | [3] | [4] | [5] | [6] | [7] | [19] | [8] | [10] | [11] | [12] | [15] | [16] | [17] | [18]

CC(C)=CCO
inactive: [1] | [2] | [3] | [4] | [5] | [6] | [7] | [8] | [9] | [10] | [11] | [12] | [13] | [14] | [15] | [16] | [17] | [18]

C=C[Si](OCC)(OCC)OCC
inactive: [1] | [2] | [3] | [4] | [5] | [6] | [7] | [19] | [8] | [10] | [11] | [12] | [14] | [15] | [16] | [18]

Nc1cc([N+](=O)[O-])ccc1O
inactive: [1] | [2] | [3] | [4] | [6] | [7] | [19] | [8] | [9] | [12] | [15] | [16] | [17] | [18]
active: [5] 100 µM

Cc1ccc(C(C)C)cc1O
inactive: [1] | [2] | [3] | [4] | [5] | [6] | [7] | [19] | [8] | [9] | [11] | [12] | [14] | [15] | [16] | [18]

Nc1cc([N+](=O)[O-])ccc1Cl
inactive: [1] | [2] | [3] | [4] | [6] | [7] | [19] | [8] | [10] | [11] | [12] | [14] | [15] | [16] | [17] | [18]
active: [5] 20.2 µM

C=CCOC(=O)CCC1CCCCC1
inactive: [1] | [2] | [3] | [4] | [5] | [6] | [7] | [19] | [8] | [9] | [11] | [12] | [14] | [15] | [16] | [17] | [18]

CC(C)c1ccc(C(C)C)cc1
inactive: [1] | [2] | [4] | [5] | [6] | [7] | [19] | [8] | [10] | [11] | [12] | [15] | [16] | [18]
active: [3] 156 µM | [13] 155 µM
